Screen size: about 7,900 compounds; about 400 (5.1%) showed an effect of 50% or more. The full list was thinned out, with strong results kept by preference.
Each compound was assayed against Parkinson's disease protein 7 (PARK7/DJ1) (human, UniProt Q99497) (assay: primary screen, percent inhibition; read as competition with a fluorescent probe by fluorescence polarization; higher = more effect of the substance). Conditions: 100 µM.
Method: The screen was conducted using the conditions as described above in 1536-well plates (Corning 3724) with a reaction volume of 8 μL per well. The compound library containing 7887 covalent fragments was purchased at Enamine Ltd. and received as 100 mM DMSO stocks in 384 well LDV Echo plates (Labcyte LP-0200). Stock solutions of 0.26 μM PARK7 and 80 nM JYQ-107 were prepared. Using a Labcyte Echo550 acoustic dispenser, 8 nL of the DMSO stock solution of the library compounds was transferred from the source plates into the empty 1536-well screening plates to obtain a 100 μM final compound concentration. Next, PARK7 (6 μL, final concentration 0.2 μM) was dispensed using a Biotek MultiflowFX liquid dispenser and incubated for 2 h, followed by dispensing the probe JYQ-107 (2 μL, final concentration 20 nM). After 2 h incubation, the FP signal was recorded on a BMG Labtech PHERAstar plate reader (λex/em 480/520 nm). The relative loss of FP signal compared with reference controls was used to calculate the remaining enzyme activity.

Parkinson's disease protein 7 (PARK7/DJ1), sequence (Q99497 whole entry, looked up, the tested form may be a part): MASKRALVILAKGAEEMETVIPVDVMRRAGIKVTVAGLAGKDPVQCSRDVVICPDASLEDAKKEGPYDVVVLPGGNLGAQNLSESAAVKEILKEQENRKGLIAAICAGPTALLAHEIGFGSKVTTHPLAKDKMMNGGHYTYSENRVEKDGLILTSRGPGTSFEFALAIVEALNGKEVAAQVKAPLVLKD

| Compound | Inhibition % [%] |
| --- | --- |
| NC(=O)c1ccccc1NC(=O)CCl | 0.06 |
| Cc1ccc(C=CS(=O)(=O)Nc2cc(C)nn2C)cc1 | 20 |
| O=C(N1CCc2[nH]c3ccccc3c2C1)n1ccnc1 | 52.4 |
| C=CC(=O)N1CCNC(=O)C1 | 11.3 |
| O=C(O)Cc1ccc(NC(=O)CCl)cc1 | 43.8 |
| N#CCc1ccc(NC(=O)CCl)cc1 | 88.8 |
| O=C(CCl)NCc1cccc(Oc2ccccc2)c1 | 22.5 |
| CC1CCC2(CC1)NC(=O)N(CC=CCl)C2=O (stereo not drawn) | -0.501 |
| CCn1c(N)c(C(=O)CCl)c(=O)[nH]c1=O | 4.93 |
| N#Cc1ccc(N2CC(O)CC2c2cccc(F)c2)cn1 (stereo not drawn) | 3.63 |
| C=CC(=O)N1CC(c2ccccc2)C1 | 12.4 |
| O=C(O)c1ccc(C2OCCO2)cc1 | 7.82 |
| CS(=O)(=O)c1cccnc1C#N | 5.26 |
| N#Cc1nc(N2CCOCC2)ccc1Cl | 8.71 |
| CS(=O)C1(CNC(=O)c2cccc(S(=O)(=O)F)c2)CCC1 (stereo not drawn) | 97.3 |
| CC(C)N1CCOC(CCl)C1 (stereo not drawn) | 5.12 |
| C=CC(=O)N1CCCC(n2ccc(C(=O)NC)n2)C1 (stereo not drawn) | 8.31 |
| CN(Cc1cccc(C(F)(F)F)c1)C(=O)CCl | 37.1 |
| O=C(CCl)NC(=O)c1ccco1 | 22.8 |
| COc1ncc(S(=O)(=O)F)cn1 | 31.2 |
| CN(Cc1cccc(F)c1)C(=O)CCl | 44.5 |

| Compound | Inhibition % [%] |
| --- | --- |
| Cc1cc(B2OC(C)(C)C(C)(C)O2)cc(N)n1 | 5.05 |
| Cc1[nH]c(C#N)cc1C(=O)O | 6.7 |
| O=c1[nH]c(-c2ccc(S(=O)(=O)F)cc2)nc2sc3c(c12)CCC3 | 15.9 |
| COCC(=O)Nc1ccc(S(=O)(=O)F)cc1 | 13.6 |
| COc1ccc(NC(=O)CCCl)cc1 | 4.56 |
| CN(Cc1cnn(C)c1)C(=O)CCl.Cl | 20.6 |
| CSc1ccc(CN(C)C(=O)CCl)cc1 | 14.4 |
| CN1CCN(c2cccc(C#N)n2)CC1 | 5.08 |
| O=S(=O)(C=Cc1ccccc1)Nc1ccc(F)cn1 | 6.27 |
| CN1CCCC(CCl)C1.Cl (stereo not drawn) | 4.37 |
| O=C(CCl)N1CCNC1=O | 78 |
| C=C(Cl)CSc1nc2ccsc2c(=O)n1C | 13.1 |
| O=C(CCl)Nc1ccc(Cl)cc1F | 49.7 |
| CN(c1ccc(C(=O)CCl)cc1)S(C)(=O)=O | 94.3 |
| C=CC(=O)NC1(C2CC2)CCOCC1 | 7.04 |
| C=CC(=O)N1CCC(CNC(C)=O)CC1 | 25 |
| CC(F)(F)C1(C(=O)Nc2cccc(S(=O)(=O)F)c2)CC1 | 95.7 |
| C=CCn1c(C)cc(C(=O)CCl)c1C | 58.7 |
| C=CC(=O)N1CCC(CC(=O)NC)CC1 | 5.8 |
| CC1(C)OB(c2ccc3ccc(N)cc3c2)OC1(C)C | 86.8 |
| N#Cc1nc(N2CC(CF)C2)ccc1Cl | 3.54 |

| Compound | Inhibition % [%] |
| --- | --- |
| O=[N+]([O-])c1cccc(S(=O)(=O)F)c1 | 99.2 |
| O=C(CCl)NC(=O)Nc1ccc2c(c1)OCO2 | 1.46 |
| Cc1nonc1C(=O)CCl | 97.9 |
| O=C1CC2(CCN(Cc3ccc(Cl)cc3Cl)CC2)N1 | -1.16 |
| N#Cc1ncccc1OCCc1ccccc1 | 13.6 |
| O=C(O)CNS(=O)(=O)C=Cc1ccccc1 | 84.3 |
| C=CC(=O)NCc1c(C)noc1C | 13.4 |
| CC(=O)c1ccc(S(=O)(=O)F)cc1 | 34.9 |
| N#Cc1ccc(C(=O)CCl)cc1 | 18.8 |
| C=CC(=O)N[C@@H]1C=C[C@H](CO)C1 | 8.28 |
| CC1CC(Sc2cnccn2)C(=O)O1 (stereo not drawn) | 48.8 |
| O=C(CCl)Nc1cccc(Cl)c1 | 34.6 |
| O=C(NCc1ccc(Cl)cc1)n1ccnc1 | -1.68 |
| Cc1noc2ncc(S(=O)(=O)OCC(F)(F)F)cc12 | 18.2 |
| O=C1N(c2ccccc2)C(c2ccco2)C1(F)F (stereo not drawn) | 3.32 |
| C=C(Cl)CSc1nc(N)cc(N)n1 | 18.5 |
| CS(=O)(=O)c1ccccc1NC(=O)CCl | 11.4 |
| N#Cc1nccn1Cc1cccc(F)c1F | 4.63 |
| N#Cc1ccc2[nH]ccc2n1 | 18.7 |
| CN(CC1CCCCC1)C(=O)CCl | 50 |
| N#Cc1ccnc(C(=O)O)c1 | 1.71 |

Reference: PMC9574860, “Chemical Toolkit for PARK7: Potent, Selective, and High-Throughput” (Journal of Medicinal Chemistry, 2022)
